Bioassay records as filed in PubChem BioAssay.
L3MBTL1 inh = L3MBTL1 (human) inhibition. Q9Y468. 230,000 compounds, 0.66% hits. Potency, µM (top dose mostly 57.1 µM), usual class: inhibitors. AlphaScreen L3MBTL1–H3K9me1 peptide binding. AID 485360; also: nearly all actives have a fitted effect of over 60% in size
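First, the protein-peptide complex forms for 30 min at room temperature (L3MBTL1 50 nM, biotinylated H3K9me1 peptide 75 nM). Next, compounds are pin-transferred and incubated 30 min. Finally, AlphaScreen beads are added and read after 30 min.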
G9a block = blocks human histone lysine methyltransferase G9a; 350,000 compounds, 8.8% hits; Potency, µM (doses to about 102 µM), usual class: inhibitors; AID 504332; G9a H3K9 monomethylation, AlphaScreen, 2 h; Q96KQ7; also: nearly all actives have a fitted effect of over 75% in size
Target sequence (Q96KQ7 913-1193 limits assumed): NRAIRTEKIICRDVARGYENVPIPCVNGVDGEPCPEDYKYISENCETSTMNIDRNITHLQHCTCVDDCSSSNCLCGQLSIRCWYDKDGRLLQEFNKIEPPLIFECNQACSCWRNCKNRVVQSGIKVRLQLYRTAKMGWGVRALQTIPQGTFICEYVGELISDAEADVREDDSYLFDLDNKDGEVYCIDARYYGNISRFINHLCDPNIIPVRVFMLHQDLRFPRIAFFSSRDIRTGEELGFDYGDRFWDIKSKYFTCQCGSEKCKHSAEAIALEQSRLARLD
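AlphaScreen read-out: biotin-H3K9 peptide (500 nM) methylation by 20 nM enzyme with 20 uM SAM, 2 h at room temperature after 15 min compound preincubation; anti-monomethyl H3K9 antibody plus donor/acceptor beads, 10 min dark.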
HP1b chromo inh = HP1-beta chromodomain-methylated histone interaction inhibition | P83916 | AlphaScreen HP1-beta / biotin-H3K9me3 peptide binding | Potency, µM (top dose mostly 114 µM), usual class: inhibitors | 390,000 compounds, 0.56% hits | AID 540317; also: nearly all actives have a fitted effect of over 70% in size
Target sequence (P83916 whole entry, looked up): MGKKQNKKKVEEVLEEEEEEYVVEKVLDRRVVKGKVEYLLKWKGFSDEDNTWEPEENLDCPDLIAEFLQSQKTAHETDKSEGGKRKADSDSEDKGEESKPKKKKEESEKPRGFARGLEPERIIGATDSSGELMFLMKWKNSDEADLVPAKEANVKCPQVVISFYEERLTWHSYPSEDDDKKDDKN
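Compound inhibition of the preformed complex between 50 nM HP1-beta and 50 nM biotinylated H3K9me3 peptide was read by AlphaScreen. Buffer was PBS pH 7.4 with 0.01% Tween-20. Incubations ran 30 min at room temperature, with 10 ug/mL donor/acceptor beads.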
BAZ2B inh = blocks human BAZ2B; Q9UIF8; AlphaScreen BAZ2B-H3K14Ac peptide displacement; Potency, µM (highest dose often 114 µM), usual class: inhibitors; 360,000 compounds, 4.4% hits; also: nearly all actives have a fitted effect of over 60% in size
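In this displacement format the biotinylated H3(5-23) peptide acetylated at Lys14 serves as ligand at 50 nM, with BAZ2B at 50 nM in PBS pH 7.4 containing 0.01% Tween-20. Donor and acceptor beads are 10 ug/mL final.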
JMJD2A Tudor = blocks the human JMJD2A Tudor domain; AlphaScreen JMJD2A-Tudor / H3K4me3 peptide binding; Potency, µM (top dose mostly 114 µM), actives largely listed as inhibitors; 390,000 compounds, 4.4% hits; AID 504339; also: nearly all actives have a fitted effect of over 50% in size
Hits are given with their value; i = inactive; ? = inconclusive; nt = no result shown; [ ] = remark or other dose. Only some compounds are listed: those with a hit (about 11% of all), similar ones and a draw of the others. Calls follow the shape of the dose curve; as a rule, active = well fitted inhibition curve with a large enough effect; inconclusive = small, poorly fitted or top-dose-only effect; inactive = no such curve, though single readings can be large or run the other way.

SMILES	L3MBTL1 inh	G9a block	HP1b chromo inh	BAZ2B inh	JMJD2A Tudor
Cc1c(C(=O)OC2CCCC2)[nH]c2c1C(=O)CC(c1ccco1)C2 (centres undefined)	i	?	i	?	?
Cc1cc(C)cc(N(CC(=O)N2CCN(Cc3ccccc3)CC2)S(=O)(=O)c2c(C)noc2C)c1	i	50.1µM	i	i	i
COc1ccccc1Nc1nn2c(=O)c3ccc(C(=O)NC4CCCCC4)cc3nc2s1	nt	i	i	i	i
Cc1noc(C)c1-c1ccc2ncnc(NC(C)c3ccccc3)c2c1 (centres undefined)	nt	nt	nt	nt	i
C=CCN(CC=C)CCOc1cccc2ccccc12	i	11.2µM	?	50.1µM	20µM
COc1ccccc1C(=O)Nc1ccc(-c2cc(C(F)(F)F)nn2-c2ccccc2)cc1	nt	i	i	i	i
Oc1ccc(/C=N/Nc2ccc(Cl)nn2)c(O)c1O	nt	?	?	10µM	11.2µM
CCOc1cc2sc(N3CCC(C(=O)Nc4ccccc4Cl)CC3)nc2cc1Br	nt	i	i	i	i
O=C(c1ccc(N2CCOCC2)c([N+](=O)[O-])c1)N1CCN(c2ccccc2)CC1	nt	nt	i	nt	i
CCCCSc1nnc2c(n1)[nH]c1ccccc12	nt	i[12.7 µM]	i	?	22µM
CC(=O)N1CCCc2cc(S(=O)(=O)N(C)CC(=O)Nc3cccc(C)c3C)ccc21	nt	i	i	i	i
S=c1nc[nH]c2c1ncn2C1CCCO1 (centres undefined)	i	10µM	i	?	2µM
Cc1nnc(-c2ccccc2)nc1N(C)C	i	i	i	i	i
O=C(OC(C(=O)NCc1cccs1)c1ccccn1)c1cccs1 (centres undefined)	nt	?	i	56µM	i
O=C(O)c1cc(N2C(=O)C=CC2=O)cc(N2C(=O)C=CC2=O)c1	nt	nt	5.62µM	nt	2.24µM
CCOc1ccc(CNC(=O)C2CCN(C(=O)c3sccc3-n3cccc3)CC2)cc1	nt	i	i	i	i
c1ccc(Cc2nnc3sc(-c4ccncc4)nn23)cc1	i	3.5µM	i	i	i
Cc1nc(SCC(=O)NC(=O)NC2CCCCC2)nc(C)c1C	nt	14µM	i	i	i
C#CCOCCOCCOCCNc1nc(N2CCN(C(=O)[C@H](Cc3cc4ccccc4[nH]3)n3cc(C(N)CC(C)C)nn3)CC2)nc(N2CCN(C(=O)[C@H](CCC(=O)O)n3cc(C(N)[C@H](C)CC)nn3)CC2)n1 (some centres undefined)	i	i[12.7 µM]	i	45µM	56µM
COC(=O)N1C(=O)[C@](Cc2ccccc2)(c2ccccc2)N1C(=O)OC	i	39.8µM	i	i	i
CN1CCN(C(=O)/C(=C/c2ccc(F)cc2)c2ccsc2)CC1	i	45µM	i	i	i
CC(=O)NCCNc1nc(-c2ccccc2C)nc2ccccc12	nt	i[0.501 µM]	nt	nt	nt
O=C(/C=C/c1ccccc1)Nc1nc(-c2cccs2)ns1	nt	i	i	i	i
COC(=O)C1=COC(C)C2CN3CCc4c([nH]c5ccccc45)C3CC12 (centres undefined)	i	44.7µM	i	?	?
O=C(C1COc2ccccc2O1)N1CCN(c2ccc(C(F)(F)F)cn2)CC1 (centres undefined)	i	nt	i	nt	?
SMILES	L3MBTL1 inh	G9a block	HP1b chromo inh	BAZ2B inh	JMJD2A Tudor
O=C(Nc1cccc(S(=O)(=O)NC2=NCCCCC2)c1)c1cc(-c2ccccc2)nc2ccccc12	i	i	i	i	i
CC(=O)N1CCC[C@@]2(CCN(C(c3ccccc3)c3ccccc3)C2)C1	nt	i[12.7 µM]	nt	nt	nt
O=C1C=CC(O)(c2cc(=O)c3c(O)cc(O)cc3o2)C=C1	i	45µM	i	i	i
CCC(=O)Nc1ccc2ccccc2c1	i	i	i	i	i
Cc1ccc(N(Cc2cc(=O)[nH]c3ccccc23)C(=O)CCl)c(C)c1	nt	50µM	i	i	i
CN(C)c1ccc(N2C(=O)CC(c3ccccc3)CC2=O)cc1	i	i	i	i	i
O=C(NN1CCOCC1)c1ccc(Cl)c([N+](=O)[O-])c1	nt	nt	i	i	i
COc1ccc2c(c1)CC(NC(=O)Nc1ccc(NC(C)=O)cc1)CO2 (centres undefined)	nt	i	i	i	i
O=C1NC(c2ccccc2)=C(c2ccc3ccccc3n2)C(c2ccncc2)N1 (centres undefined)	i	50.1µM	i	i	i
Cc1ccc(C)c(OCCC(=O)OCC(=O)N(C)c2c(N)n(Cc3ccccc3)c(=O)[nH]c2=O)c1	i	i	i	i	i
COc1cc(CNCc2ccc(OC)c(OC)c2OC)cc(OC)c1	nt	?	i	50µM	2.5µM
COc1ccc(Cl)cc1NC(=O)c1noc2c1CCc1ccccc1-2	nt	i	i	i	i
O=C(CSc1nnc(Nc2ccccc2)s1)NCc1ccco1	i	i	i	nt	i
O=C(O)c1ccc(N=N/C(=N\Nc2ccc(C(=O)O)cc2)c2ccccc2)cc1	?	?	?	28µM	50µM
COC(=O)c1nn(-c2ccc(OC)cc2)c(=O)cc1Sc1ccc(C)cc1	i	i	i	i	i
COc1ccc(CCNC(=S)NC2CCN(Cc3ccccc3)CC2)cc1	nt	25.1µM	i	i	i
COC(=O)c1ccc(C)c(NC(=O)CSc2sc3c(O)cc(=O)[nH]c3c2C#N)c1	nt	?	i	50µM	50µM
CC(C)CNC(=S)Nc1ccc(S(N)(=O)=O)cc1	i	39.8µM	i	i	i
O=C(O)c1cccc(NC(=S)N/N=C/c2ccccc2OCc2ccc(Br)cc2)c1	i	?	?	50µM	50µM
CCOc1cccc2sc(N(CCN(C)C)C(=O)c3ccc4ccccc4c3)nc12	nt	50µM	i	?	?
CCNc1sc(C(=O)c2cccs2)c(N)c1C#N	i[11.4 µM]	i[12.7 µM]	i	i	i
COc1ccc(CN2CCC(C(N)=O)CC2)cc1OCc1ccccc1	i	nt	?	?	32µM
c1coc(-c2nc3ccccn3c2Nc2ccc3c(c2)OCCO3)c1	nt	13µM	?	45µM	56µM
Cc1ccc(C)c(C(C)NC(=O)c2ccc(Br)o2)c1 (centres undefined)	i	50µM	i	i	i
COc1ccc(C(=O)NCCS(=O)(=O)NCc2ccco2)cc1	?	?	i	i	i
SMILES	L3MBTL1 inh	G9a block	HP1b chromo inh	BAZ2B inh	JMJD2A Tudor
COc1ccc(C(=O)OCC(=O)NC(Cc2ccccc2)C(C)=O)cc1S(=O)(=O)N1CCCC1 (centres undefined)	i	56.2µM	i	i	i
COCCNC(=O)c1cc2cc(Cl)cc(Cl)c2oc1=O	i	45µM	?	i	i
COc1ccc(-n2cc(C(=O)NCc3ccccc3)c3ccccc3c2=O)cc1	nt	?	i	i	?
CN1C(=O)/C(=C/c2ccc(O)c([N+](=O)[O-])c2)N(C)C1=S	i	nt	i	i	?
Cc1cccc(NC(=O)Cn2nnc(C(=O)Nc3ccccc3Br)c2N)c1C	nt	i	i	i	i
Cc1cc(C(=O)COC(=O)c2ccc(F)cc2)c(C)n1C	i	nt	i	nt	i
Cc1ccc(CN2CCSc3ccc(C(=O)N4CCN(c5ccc(Cl)cc5)CC4)cc32)cc1	nt	3.2µM	i	i	?
Cc1nn(CCCC(=O)NCCc2ccc(Cl)cc2)c(=O)c2c1sc1ccccc12	nt	6.3µM	32µM	25µM	7.9µM
